Assay [1] can be described thus: viability loss in pontine glioma line – cell-based, SU-DIPG-XXV, MIPE5.0, CellTiter-Glo, qHTS, dose response (AID 1347065; cut-off not given, nearly all actives have AC50 up to about 26 µM;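 further: cells exposed to compound for 48 hours before ATP readout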). The conditions noted are these: CellTiter-Glo ATP luminescence.
Assay [2] is described as follows: growth inhibition of DIPG cells – cell-based, MIPE4.0 library, CellTiter-Glo luminescence, qHTS (AID 1347066; cut-off not given, nearly all actives have AC50 up to about 30 µM;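 further: cells exposed to compound for 48 hours before readout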). Particulars: SU-DIPG-VI viability, CellTiter-Glo ATP luminescence.
Assay [3] can be described thus: JHH-DIPG-1 glioma cell viability, MIPE5.0 library, CellTiter-Glo luminescence, qHTS (AID 1347067; cut-off not given, nearly all actives have AC50 up to about 26 µM;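 further: cells exposed to compound for 48 hours before readout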). The conditions noted are these: JHH-DIPG-1 glioma viability, CellTiter-Glo ATP luminescence.
Assay [4] can be described thus: growth inhibition of DIPG cells – cell-based, MIPE5.0 library, qHTS (AID 1347068; cut-off not given, nearly all actives have IC50 up to about 30 µM). The conditions noted are these: SU-DIPG-XXV viability.
Assay [5] is described as follows: compounds altering HSF1 focus formation in cells – imaging, Selleck Cancer Library (AID 1347162; in the data active means plate-normalised HSF1 focus index below about 0.46). Particulars: human cells, HSF1 nuclear foci imaging, at 10 µM; SSMD: measured here: HSF1 foci SSMD mean; cell count: measured here: cell number; plate-normalised HSF1 focus index: stronger effect = lower value.
A short description of assay [6]: viability loss in pontine glioma line – cell-based, SU-DIPG-XIII, MIPE5.0, CellTiter-Glo, qHTS, dose response (AID 1347064; cut-off not given, nearly all actives have AC50 up to about 23 µM;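 on AC50: cells exposed to compound for 48 hours before the viability read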). The conditions noted are these: CellTiter-Glo ATP luminescence.
Assay [7] can be described thus: viability loss with induced miR-34 in A549 – imaging, A549 dox-inducible miR-34, nuclei and caspase counts, primary screen (AID 1347080;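 active means compounds whose cell count with miR-34 switched on is under 0.7 times the count with it off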). The conditions noted are these: A549 miR-34 inducible, Hoechst nuclei count, 48 h.
The nature of assay [8]: MELAS cybrid and Rieske KO viability enhancers – cell-based, MELAS cybrids, Rieske KO mouse fibroblasts, CellTiter-Glo, primary screen (AID 1508586;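 active means mean z-score across replicates of 1.96 or higher in either the MELAS or the Rieske mutant cell line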;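 further: z relative to plate mean and SD of compound and empty wells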). Particulars: low glucose.
Assay [9] can be described thus: drug combination growth inhibition, ovarian cancer – cell-based, oncology-focused library, rucaparib conditional, profiling panel (AID 1508598). Particulars: patient-derived ovarian cancer cells, CellTiter-Glo viability, 144 h, stronger effect = lower value.
Setting [10] is: stronger effect = lower value, cell number ratio, induced over uninduced.
The mark [11] stands for this setting: measured here: relative caspase fold change +Dox/-Dox.
[12] abbreviates: measured here: total cells with miR-34 induction, stronger effect = lower value.
Where [13] appears, read: measured here: total cells without miR-34 induction.
Setting [14] is: MELAS cybrid survival, CellTiter-Glo 48 h, stronger effect = higher value.
Setting [15] is: Rieske KO mouse fibroblast survival, CellTiter-Glo 72 h.

Inconclusive results are not listed. Activity calls are given as the source filed them.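 How the source made its calls, unless noted: active means normalized viability below 100% at a tested concentration; inactive means the rest.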

Take `N#Cc1ccc(Cn2cncc2CN2CCN(c3cccc(Cl)c3)C(=O)C2)cc1`: in assay [1], the AC50 is 9.34 µM (active).

As to `Cc1cc(/C=c2/sc3nc4ccccc4n3c2=O)c(C)n1-c1ccccc1`, the AC50 in [1] was 20.9 µM (active). In addition, the outcome in [2] was inactive. The result in assay [3] was inactive. Besides, in assay [4], the call was inactive. In assay [5], the SSMD was determined as 3.08, the cell count is 7030 and the plate-normalised HSF1 focus index was 1.18 (inactive).

For `O=C(c1c(F)ccc(NS(=O)(=O)N2CC[C@@H](F)C2)c1F)c1c[nH]c2ncc(-c3cnc(C4CC4)nc3)cc12`, the AC50 in assay [1] is 10.5 µM (active).

`Cc1cc(C)c2c(c1)[C@@H](N(Cc1cc(C(F)(F)F)cc(C(F)(F)F)c1)c1nnn(C)n1)CCCN2CC1CCC(C(=O)O)CC1` (stereo partly drawn): the AC50 in assay [6] is 20.9 µM (active). The call in [4] was inactive. The results for the fold change in assay [7] (setting [10]) and in assay [7] (setting [11]) were 0.938 (inactive) and 0.636, respectively. For the same compound, the cell count was 6920 in assay [7] (setting [12]) and 7380 in assay [7] (setting [13]). Besides, the z-score was -0.009 (inactive) in assay [8] (setting [14]) and -0.0411 in [8] (setting [15]).

On to `Cc1nn(C)c2c1C(c1ccc(C(F)(F)F)cc1)C(C#N)=C(N)O2` (stereo not drawn), for which the compound was classed as inactive in [6] and in assay [4].

Consider `CN1CCN(c2nc(C3=C(c4c[nH]c5ccccc45)C(=O)NC3=O)c3ccccc3n2)CC1`, for which the compound was called inactive in assay [6], in assay [3] and in assay [4]. In addition, the fold change in assay [7] (setting [10]) was 0.982 (inactive); in [7] (setting [11]) it was 0.809. Further, the cell count came to 8410 in assay [7] (setting [12]), 8570 in assay [7] (setting [13]) and 7110 in assay [5]. For the same compound, the SSMD in assay [5] was found to be 1.44. Further, the plate-normalised HSF1 focus index in [5] was 1.09 (inactive). Further, the results for the z-score in assay [8] (setting [14]) and in assay [8] (setting [15]) were -0.37 (inactive) and 0.177, respectively. Also, the viability in assay [9] (at 0.000305 µM, OCI-C5x cells, with rucaparib 10 µM, 100% = cells with rucaparib alone) was 105% (inactive); in assay [9] (at 0.000305 µM, OCI-C5x cells, without rucaparib), 102% (inactive); in assay [9] (at 0.000305 µM, OCI-P5x cells, with rucaparib 20 µM, 100% = cells with rucaparib alone), 96.2% (active); in assay [9] (at 0.000305 µM, OCI-P5x cells, without rucaparib), 83.9% (active); in assay [9] (at 0.00122 µM, OCI-C5x cells, with rucaparib 10 µM, 100% = cells with rucaparib alone), 116% (inactive); in [9] (at 0.00122 µM, OCI-C5x cells, without rucaparib), 119% (inactive). The viability in assay [9] (at 0.00122 µM, OCI-P5x cells, with rucaparib 20 µM, 100% = cells with rucaparib alone) was 102% (inactive); in assay [9] (at 0.00122 µM, OCI-P5x cells, without rucaparib) it was 88.4% (active); in assay [9] (at 0.00488 µM, OCI-C5x cells, with rucaparib 10 µM, 100% = cells with rucaparib alone) it was 112% (inactive); in assay [9] (at 0.00488 µM, OCI-C5x cells, without rucaparib) it was 120% (inactive); in assay [9] (at 0.00488 µM, OCI-P5x cells, with rucaparib 20 µM, 100% = cells with rucaparib alone) it was 106% (inactive); in [9] (at 0.00488 µM, OCI-P5x cells, without rucaparib), 97.3% (active). For the same compound, the viability in assay [9] (at 0.0195 µM, OCI-C5x cells, with rucaparib 10 µM, 100% = cells with rucaparib alone) is 114% (inactive); in assay [9] (at 0.0195 µM, OCI-C5x cells, without rucaparib), 122% (inactive); in assay [9] (at 0.0195 µM, OCI-P5x cells, with rucaparib 20 µM, 100% = cells with rucaparib alone), 102% (inactive); in assay [9] (at 0.0195 µM, OCI-P5x cells, without rucaparib) it was 96.2% (active); in [9] (at 0.0781 µM, OCI-C5x cells, with rucaparib 10 µM, 100% = cells with rucaparib alone), 113% (inactive); in [9] (at 0.0781 µM, OCI-C5x cells, without rucaparib), 116% (inactive). Besides, the viability in assay [9] (at 0.0781 µM, OCI-P5x cells, with rucaparib 20 µM, 100% = cells with rucaparib alone) was 110% (inactive); in [9] (at 0.0781 µM, OCI-P5x cells, without rucaparib), 101% (inactive); in assay [9] (at 0.313 µM, OCI-C5x cells, with rucaparib 10 µM, 100% = cells with rucaparib alone) it was 109% (inactive); in [9] (at 0.313 µM, OCI-C5x cells, without rucaparib), 129% (inactive); in assay [9] (at 0.313 µM, OCI-P5x cells, with rucaparib 20 µM, 100% = cells with rucaparib alone), 117% (inactive); in assay [9] (at 0.313 µM, OCI-P5x cells, without rucaparib), 107% (inactive). In addition, the viability is 114% (inactive) in [9] (at 1.25 µM, OCI-C5x cells, with rucaparib 10 µM, 100% = cells with rucaparib alone); 122% (inactive) in [9] (at 1.25 µM, OCI-C5x cells, without rucaparib); 115% (inactive) in [9] (at 1.25 µM, OCI-P5x cells, with rucaparib 20 µM, 100% = cells with rucaparib alone); 109% (inactive) in [9] (at 1.25 µM, OCI-P5x cells, without rucaparib); 129% (inactive) in assay [9] (at 5 µM, OCI-C5x cells, with rucaparib 10 µM, 100% = cells with rucaparib alone); 135% (inactive) in [9] (at 5 µM, OCI-C5x cells, without rucaparib). The viability in assay [9] (at 5 µM, OCI-P5x cells, with rucaparib 20 µM, 100% = cells with rucaparib alone) is 141% (inactive); in [9] (at 5 µM, OCI-P5x cells, without rucaparib), 109% (inactive).

For the compound `Cc1ccc(Nc2nnc(Cc3ccncc3)c3ccccc23)cc1Br`, the AC50 in [1] was 14.8 µM (active); in assay [3] it was 18.6 µM (active).

`Nc1nc(-c2nn(Cc3ccccc3F)c3ncccc23)ncc1C1CC1`: the half-maximal activity concentration (AC50) in [6] is 11.8 µM (active). The result in [4] was inactive.

In the case of `NCCCC[C@H](NC(=O)[C@@H](NC(=O)[C@H](Cc1c[nH]c2ccccc12)NC(=O)[C@H](CCCCN)NC(=O)[C@H](CCCCN)NC(=O)[C@H](Cc1c[nH]c2ccccc12)NC(=O)[C@H](Cc1c[nH]c2ccccc12)NC(=O)[C@H](CCCCN)NC(=O)[C@@H](N)CCCCN)C(c1ccccc1)c1ccccc1)C(N)=O`, in assay [1], the AC50 was 20.9 µM (active).

The values above are taken from PubChem BioAssay.
